Compound activity: PubChem, The Scripps Research Institute Molecular Screening Center
ZTA counter – ZTA (EBV) inhibition in EBNA-1 counter-screen; P03206; ZTA-DNA binding, fluorescence polarization; inhibition, % at 11 µM; actives 0.15% (n = 320,000); AID 2234; in the data active = inhibition above about 33%
Target sequence (P03206 whole entry, looked up): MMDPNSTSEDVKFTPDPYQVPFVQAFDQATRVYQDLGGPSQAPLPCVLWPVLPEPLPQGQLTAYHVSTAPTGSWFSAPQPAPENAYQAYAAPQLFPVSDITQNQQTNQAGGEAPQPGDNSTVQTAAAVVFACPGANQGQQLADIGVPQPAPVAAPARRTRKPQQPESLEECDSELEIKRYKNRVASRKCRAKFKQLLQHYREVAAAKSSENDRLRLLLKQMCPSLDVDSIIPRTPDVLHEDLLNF
MsrA inh – bovine MsrA enzyme inhibitors, primary screen, biochemical, absorbance, HTS. Methionine sulfoxide reductase A (Bos taurus). purified bovine MsrA, absorbance read-out. inhibition, % at 15.5 µM. actives 0.75% (n = 360,000). AID 651718, 2012; in the data active = inhibition above about 4.5%;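 note: 0% = vehicle wells with enzyme and 100% = reference inhibitor wells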
PP5 primary – PP5 phosphatase inhibitors, primary screen, biochemical, fluorescence. Serine/threonine-protein phosphatase 5 (Homo sapiens), P53041. purified PP5c, OMFP substrate fluorescence. inhibition, % at 6.7 µM. actives 0.18% (n = 320,000). AID 1987, 2009;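 active = inhibition above the campaign's mean inhibition across all tested compounds plus 3 SD, cut at about 9.5% in these data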;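 note: 0% = DMSO only and 100% = 100 µM cantharidin control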
MsrA act – bovine MsrA enzyme activators, primary screen, biochemical, absorbance, HTS; purified bovine MsrA, absorbance read-out; Methionine sulfoxide reductase A (Bos taurus); activation, % at 10.6 µM; AID 602163, 2012; actives 0.3% (n = 360,000); in the data active = activation above about 7.5%;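 note: 0% = vehicle and 100% = reference activator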
EBNA-1 inh – EBNA-1 DNA-binding inhibitors, primary screen, biochemical, fluorescence polarization. inhibition, % at 14.8 µM. actives 0.34% (n = 300,000); in the data active = inhibition above about 28%
PP1 inh – PP1-alpha phosphatase inhibitors, primary screen, counter-screen for PP5 inhibitor project, biochemical, fluorescence, OMFP substrate, single point; purified PP1alpha; inhibition, % at 6.7 µM; actives 0.9% (n = 320,000); AID 2235, 2010;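 active = inhibition above the mean inhibition of all tested compounds plus 3 SD, computed separately for each screening campaign, cut at about 15% in these data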
Active calls of the source: *; nt = no result shown. In the library only some 2.3% were active in any assay of this set; here they are far more common.

SMILES	ZTA counter	MsrA inh	PP5 primary	MsrA act	EBNA-1 inh	PP1 inh
Cc1ccc(N2CCN(CC(O)COc3ccccc3)CC2)cc1 (stereo unspecified)	-5	-1	4	-7	-3	1
O=C(NC1CCCc2ccccc21)c1cccc(S(=O)(=O)N2CCN(c3ccccc3)CC2)c1 (stereo unspecified)	-13	1	5	2	-10	15*
CC(=O)CC(=O)Nc1ccccc1NC(C)=O	8	0	1	-10	18	-1
O=C(Nc1ccc(-n2nncc2-c2ccco2)cc1)c1cc2ccccc2oc1=O	-2	nt	-2	-2	19	29*
COc1ccccc1NC(=O)c1sc2nc(-c3ccco3)ccc2c1N	4	nt	4	-2	-7	10
Oc1ccccc1N=Nc1nc(-c2ccccc2)c(-c2ccccc2)[nH]1	-6	1	7	0	0	17*
Nc1ccc(Br)c2c1C(=O)c1ccccc1C2=O	-8	nt	6	nt	-9	3
CC(C)(C)c1ccc(C(=O)N2[C@H](COCc3ccccc3)C=CS2(=O)=O)cc1	nt	1	nt	-10	nt	nt
COc1ccc(N2CCN(C(=S)NC(C)c3ccccc3)CC2)cc1 (stereo unspecified)	10	1	-1	0	-8	-4
O=C(NCCc1ccccc1)C1CCC(CNS(=O)(=O)c2ccccc2)CC1 (stereo unspecified)	-5	0	3	-10	-12	16*
Cc1ccc(-n2c3c(c(=O)[nH]c2=O)C(NS(=O)(=O)c2ccc(Cl)cc2)(C(F)(F)F)C(=O)N3)cc1 (stereo unspecified)	5	1	0	-3	-13	-3
N#C/C(=C(/O)c1ccccc1F)c1nc2cc(C(F)(F)F)ccc2s1	-1	4.7*	0	-7	0	0
O=C(O)CSc1nnc(-c2ccc(Cl)cc2Cl)n1Cc1ccccc1	-2	-1	0	1	14	-2
COc1ccc(CNC(=O)c2cc(-c3ccco3)on2)cc1	13	1	1	22*	13	1
C#CCCc1cscc1/C=[N+](\[O-])c1ccc(C(=O)OCC)cc1	14	-1	-2	-1	nt	15*
CC(C)N1CCN(S(=O)(=O)c2ccc3ccccc3c2)CC1	133*	0	5	-6	153*	-1
O=c1[nH]c(C2CCN(S(=O)(=O)/C=C/c3ccccc3)CC2)nc2c1nnn2Cc1ccc(F)cc1	11	1	3	-1	-4	17*
COc1cc(CCC(=O)OCC(=O)N2CCc3ccccc32)cc(OC)c1OC	7	0	3	-4	-5	17*
BrC(=C\c1ccccc1)/C=N/Nc1ccc2nncn2n1	1	4.5*	-1	-5	1	-3
COc1ccc(/C=C/C(=O)NC(=S)NNC(=O)c2c(-c3ccccc3)noc2C)cc1	-2	3	4	-2	-11	17*
COc1ccc(Cl)cc1-n1c(=S)sc2c(=O)[nH]c(SCC(=O)C(C)(C)C)nc21	14	0	3	-5	7	17*
CCCCn1c(NC(=O)c2ccc(F)cc2)c(C#N)c2nc3ccccc3nc21	10	nt	14*	nt	-19	5
O=C(NC1CCCCC1)C(c1ccncc1)N(Cc1ccccc1)C(=O)c1ccc(-c2ccccc2)[nH]1 (stereo unspecified)	7	0	1	-13	4	16*
N#Cc1ccc(-c2ccc(OCC(=O)Nc3cccnc3)cc2)cc1	nt	-1	nt	-3	nt	nt
CCOc1cc([N+](=O)[O-])cc(/C=C2/NC(=O)N(Cc3ccccc3F)C2=O)c1O	16	4.6*	1	-4	5	5
Cc1ccc(NC(=O)CN2C(=O)S/C(=C\c3ccc(OCC(=O)O)c(Br)c3)C2=O)cc1	1	0	1	-2	-7	3
COc1ccccc1N(C)S(=O)(=O)c1ccc(C(=O)N2CCCc3ccccc32)cc1	3	-1	-1	-3	-7	2
COc1ccc(NC2=NCC(Cc3ccc(Br)cc3)S2)cc1 (stereo unspecified)	0	-2	4	-9	7	16*
